Sa RN4220 lethal: kills Staphylococcus aureus RN4220. 330,000 compounds, 0.33% hits. inhibition, % (concentration not given with the values). S. aureus RN4220 growth, OD600, 16 h; in the data active means inhibition above about 85%;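 further: plate controls were untreated cells for no effect and reference antibiotic for full effect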
Sa ugtP lethal: compounds lethal to S. aureus RN4220 ugtP deletion mutant. AID 1259309. 330,000 compounds, 0.54% hits. OD600 growth, 16 h. growth inhibition, % (concentration not given with the values); in the data active means growth inhibition above about 68%;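 further: plate controls were untreated wells for no effect and antibiotic for full effect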
PfHsp40 yeast: restores yeast growth despite PfHsp40 toxicity; 340,000 compounds, 0.68% hits; S. cerevisiae expressing PfHsp40, growth rescue, ATP luminescence; growth rescue, % at 12.5 µM; in the data active means growth rescue above about 28%, passing the limit was not always enough; inconclusive means no clear call, values can overlap the other calls;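 further: yeast W303a lacking pdr1 and pdr3 grown in galactose medium; growth measured after three days at 30 °C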
PrP UTR inh: inhibition of PrP 5' UTR reporter expression; AID 488862; inhibition, % (concentration not given with the values); cell-based PrP 5' UTR mRNA reporter, plate reader; 340,000 compounds, 0.35% hits; in the data active means inhibition above about 52%; further: 0 = median of the neutral control wells
TcdB GH inh: inhibitors of Clostridioides difficile toxin B glycohydrolase | TcdB glycohydrolase enzymatic assay, plate reader | inhibition, % at 9.99 µM | 350,000 compounds, 0.24% hits | AID 652162; in the data active means inhibition above about 10%
Starred values were filed as active, the others as inactive; ? = inconclusive; nt = not tested or not shown. This is a sample that favours compounds with a hit; in the whole collection about 1.2% have one here.

SMILES	Sa RN4220 lethal	Sa ugtP lethal	PfHsp40 yeast	PrP UTR inh	TcdB GH inh
C[C@H]1CN([C@@H](C)CO)C(=O)Cc2cc(NC(=O)Nc3ccc(F)cc3)ccc2O[C@H]1CN(C)C(=O)Nc1ccc(F)cc1	nt	nt	nt	nt	0.3
O=C(CN(c1cccc(Br)c1)S(=O)(=O)c1ccccc1)N/N=C/c1cc([N+](=O)[O-])ccc1O	nt	nt	247.2*	-8.9	0.4
O=C(CSC1=NNC(c2ccccn2)S1)Nc1ccc(C(F)(F)F)cc1 (stereo not drawn)	-0.3	-2.8	2.9	-12.4	-0.1
CC(C)(C)c1ccc(C(=O)CC(=O)c2cc(Cl)ccc2O)cc1	100.1*	98.4*	-0.1	1.5	nt
COC(=O)N=Cc1c(NCc2ccccc2)nc2c(C)cccn2c1=O	7.9	-14.5	nt	nt	nt
CC(C)c1cc(-c2cc(C(=O)NCc3ccccc3)on2)nc(NC2CCCC2)n1	-8.8	-10.7	5.4	-22.6	-0.3
Cc1ccc(S(=O)(=O)N2CCC(C(=O)OCc3ccccc3)CC2)cc1C	-10.3	-3.6	0.4	-13.6	2.1
N#Cc1ccc(CSc2ncnc3c2cnn3Cc2ccccc2)cc1	-7.6	42.2	1.2	2.8	nt
CCC(=O)N1[C@H](C#N)[C@@H](c2ccccc2-c2cccc(C)c2)[C@H]1CO	nt	nt	nt	nt	0.4
O=C(C[C@H]1CC[C@H]2[C@@H](COC[C@@H](O)CN2Cc2cccc(C(F)(F)F)c2)O1)NCCc1ccccc1	nt	nt	nt	nt	-4.5
COc1cc([N+](=O)[O-])cc(/C=N/NC(=O)c2cncc(Br)c2)c1O	nt	nt	779.7*	nt	-2.8
C[C@H]1CN([C@@H](C)CO)C(=O)c2cc(NC(=O)C3CC3)ccc2O[C@@H]1CN(C)Cc1ccccc1	nt	nt	nt	nt	-3.1
CCN1C[C@@H](C)[C@H](OC)CN(C)C(=O)c2cc(NC(=O)c3ccno3)ccc2OC[C@H]1C	nt	nt	nt	nt	-0.9
C=CCn1c(COc2ccccc2)nnc1SCC(=O)N/N=C/c1cc(Cl)ccc1O	nt	nt	43.8*	-13.4	nt
COc1cccc(S(=O)(=O)Nc2ccc3c(c2)[C@H]2C[C@H](CC(=O)NCc4cccc(F)c4)O[C@@H](CO)[C@H]2O3)c1	nt	nt	nt	nt	-5.2
Cc1cc2c(cn1)C(CCC#N)(CCC#N)c1ccccc1-2	-1.9	-2.4	54.4*	-35.6	1.7
Cc1ccc(NC2=Nc3ccccc3N3C2=Nc2c(c(C)nn2-c2ccccc2)C3c2ccc(O)c(O)c2)cc1 (stereo not drawn)	68.8	98.2*	1.0	1.3	nt
CC(C)NC(=S)NN=C1CCCc2ccccc21	-1.5	7.9	nt	nt	nt
COc1ccc(CN2CC3(CN(C(C)=O)C3)c3c([nH]c4cc(OC)ccc34)[C@@H]2CO)cc1	nt	nt	nt	nt	-1.8
CCCC(=O)NC(=S)Nc1ccc(NC(=O)c2cccs2)cc1	2.8	72.4	-0.7	-37.9	nt
CCOc1cc(/C=C\[N+](=O)[O-])ccc1OCC(=O)N1CCOCC1	3.9	-7.9	34.9*	-3.0	0.2
CC(=O)OC1CC[C@@]2(C)C(=CCC3C2CC[C@]2(C)C(=O)CCC32)C1 (stereo partly drawn)	-4.9	87.1*	nt	nt	nt
Cc1cccc(C(=O)O/N=C(\N)Cc2cccc3ccccc23)c1	2.9	2.0	300.2*	-24.2	nt
Cc1ccc(OCC(=O)Nc2nc(-c3ccccn3)cs2)c(C)c1	24.7	-2.6	53.6*	-9.8	5.7
COc1ccc(C(=O)NC(=S)Nc2ccc(N3CCN(C(C)=O)CC3)cc2)cc1[N+](=O)[O-]	3.9	99.2*	-0.1	-13.9	-0.1
SMILES	Sa RN4220 lethal	Sa ugtP lethal	PfHsp40 yeast	PrP UTR inh	TcdB GH inh
Cc1cccc(Oc2nc(-c3ccccn3)nc3ccccc23)c1	9.1	-4.5	195.2*	-71.2	1.2
COC1C=COC2(C)Oc3c(C)c(O)c4c(O)c(c(CN5CCN(C)CC5)c(O)c4c3C2=O)NC(=O)C(C)=CC=CC(C)C(O)C(C)C(O)C(C)C(OC(C)=O)C1C (stereo not drawn)	nt	nt	-0.8	-29.3	-8.0
C[C@@H]1CN([C@@H](C)CO)C(=O)CCCn2nncc2CO[C@H]1CN(C)C(=O)Nc1ccc(C(C)(C)C)cc1	nt	nt	nt	nt	-0.4
S=c1[nH]cc(Oc2ccc(Cl)cc2Cl)c(=S)[nH]1	22.7	5.1	nt	nt	-1.1
O=C(CC(=O)c1ccccc1O)c1ccc(F)cc1	84.2	90.1*	-0.3	-27.6	nt
COc1ccc(-c2nnc(SCC(=O)NN=Cc3ccccc3C(=O)O)n2-c2ccc(Cl)cc2)cc1	2.8	10.0	nt	nt	nt
Cc1nc2ccccn2c1C(=O)/C=C/c1ccc(F)cc1	-0.5	-9.1	-0.1	-69.7	nt
Cc1ccc(CN2CC(C(=O)N(Cc3nnc(-c4ccccc4Cl)o3)C3CC3)CC2=O)cc1 (stereo not drawn)	5.3	3.8	561.3*	-29.5	0.2
Cc1ccc(C#CC[N+]2(CC#Cc3ccc(C)cc3)CCCCC2)cc1	3.6	96.1*	0.1	-7.8	1.1
COc1cccc(C(=O)N2C[C@H]3[C@@H](c4ccccc42)[C@@H](CO)N3Cc2ccccc2F)c1	nt	nt	nt	nt	0.4
O=C(Nc1ccc(F)cc1)N[C@@H]1C=C[C@H](CC(=O)N2CCOCC2)O[C@@H]1CO	nt	nt	nt	nt	-2.5
O=C(Cn1cc(C(F)(F)F)ccc1=O)NN=Cc1ccc(Cl)cc1Cl	3.0	-1.2	nt	nt	nt
CCCOc1ccccc1OCC(=O)N1CCN(S(=O)(=O)c2ccc(Cl)cc2)CC1	3.9	4.3	4.2	-16.9	0.6
COc1ccc(CN(C)C[C@H]2Oc3c(NC(=O)CCCCCC(=O)Nc4ccccc4N)cccc3C(=O)N([C@H](C)CO)C[C@@H]2C)cc1	nt	nt	nt	nt	-0.9
NC(=NOC(=O)Cc1ccc(-c2ccccc2)cc1)c1ccncc1	4.7	-4.7	nt	nt	nt
CO[C@@H]1CN(C)C(=O)c2cc(NC(=O)c3ccc(F)cc3)ccc2OC[C@H](C)N(C(=O)c2ccc(F)cc2)C[C@@H]1C	nt	nt	nt	nt	0.5
COc1ccc(CN(C)C(=O)c2ccc(NS(=O)(=O)c3ccc(F)cc3)cc2)c(OC)c1	-0.5	90.1*	2.3	-12.6	1.5
O=C(Nc1ccc(Cl)cc1)N1C[C@H]2[C@@H](c3ccccc31)[C@H](CO)N2C(=O)c1ccccn1	nt	nt	nt	nt	0.9
CCOC(=O)COc1ccccc1/C=C\[N+](=O)[O-]	nt	nt	71.4*	-23.8	nt
O=S(=O)(c1cccs1)N1CCCCN2[C@@H](CO)[C@H](c3ccc(Br)cc3)[C@@H]2C1	nt	nt	nt	nt	-0.7
CN1CCN(c2ccc(NC(=O)c3ccc([N+](=O)[O-])o3)cc2Cl)CC1	99.3*	100.7*	-1.2	4.3	1.8
Oc1cc(Cl)ccc1Oc1ccc(Cl)cc1Cl	100.0*	100.1*	263.0*	-5.0	-0.6
CC(=O)OCC1=C(C(=O)O)N2C(=O)C(NC(=O)c3ccc(F)cc3)C2SC1 (stereo not drawn)	100.0*	100.2*	-0.3	-3.1	-1.8
Oc1c(Cl)c(Cl)c(Cl)c(Cl)c1Cl	100.2*	100.4*	298.5*	-23.6	0.1
CC1CN(C(C)CO)C(=O)c2cc(NS(C)(=O)=O)ccc2OC1CN(C)C(=O)NC1CCCCC1 (stereo not drawn)	8.4	0.6	nt	nt	nt
O=C(Nc1ccc(O)c2c(=O)cc(-c3ccccc3Cl)oc12)c1ccccc1Cl	-5.4	-0.2	-0.1	-19.4	0.0
CN1CCN(CCCC(=O)c2ccc(C3CCCC3)cc2)CC1	-3.2	85.4*	0.1	-34.5	-10.9
Cn1cccc1C=NNC(=O)CNc1cccc2ccccc12	1.6	-2.6	nt	nt	nt
Cc1ccccc1-c1cc(=O)c2c(O)cccc2o1	9.2	13.6	-0.7	2.2	1.0
Cc1scc(C(=O)N2CCN(c3ccc(Cl)cc3)CC2)c1C	14.6	5.8	5.8	-16.3	10.7*

High-throughput results: PubChem, several laboratories
